# Bioassay records (PubChem BioAssay)
# G9a block: inhibitors of human histone lysine methyltransferase G9a; AID 504332; 350,000 compounds, 8.8% hits; Potency, µM (top dose mostly 102 µM), for inactives: at the top dose activity, negative = inhibition, usual class: inhibitors; Q96KQ7; G9a H3K9 monomethylation, AlphaScreen, 2 h; further: potency means the concentration at half of the fitted maximal effect; on the % scale 0 is the no-effect control and ±100 the full control effect; nearly all actives have a fitted effect of over 75% in size
#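 G9a (20 nM) was preincubated 15 min with compound, then reacted 2 h at room temperature with 500 nM biotin-H3K9 peptide and 20 µM SAM. Monomethyl-H3K9 detected by AlphaScreen using anti-H3K9me1 antibody.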
# Six1-Eya2 blk: inhibitors of human Six1/Eya2 interaction. Q15475+O00167. AlphaScreen GST-Six1/His-Eya2 binding, biochemical; hits give low values. activity change, % (test concentration not listed). 360,000 compounds, 0.56% hits. AID 651725; in the data active means activity change below about -65%; inconclusive means mostly about -30% to -63%; further: on the % scale 0 is the no-effect control and ±100 the full control effect
#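 AlphaScreen with GST-Six1 and His-Eya2 (5X mix: 250 nM and 500 nM), glutathione donor and nickel acceptor beads; buffer 50 mM Tris pH 8.0, 300 mM NaCl, 1 mM TCEP; 1 h at 37 C in the dark.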
# JMJD2A Tudor inh: inhibitors of human JMJD2A Tudor domain; O75164; AlphaScreen JMJD2A-Tudor / H3K4me3 peptide binding; Potency, µM (series often up to 114 µM), for inactives: at the top dose activity change, negative = inhibition, most hits filed as inhibitors; 390,000 compounds, 4.4% hits; AID 504339; further: potency means the concentration at half of the fitted maximal effect; on the % scale 0 is the no-effect control and ±100 the full control effect; nearly all actives have a fitted effect of over 50% in size
# BAZ2B inh: inhibitors of human BAZ2B bromodomain; Q9UIF8; AlphaScreen BAZ2B-H3K14Ac peptide displacement; Potency, µM (titrated, usually from 114 µM), without a hit: at the top dose activity change, negative = inhibition, usual class: inhibitors; 360,000 compounds, 4.4% hits; AID 504333; further: potency means the concentration at half of the fitted maximal effect; on the % scale 0 is the no-effect control and ±100 the full control effect; nearly all actives have a fitted effect of over 60% in size
#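 BAZ2B 50 nM plus b-H3(5-23)K14Ac 50 nM, PBS pH 7.4/0.01% Tween-20, 30 min RT; compound added (max 110 uM), 30 min RT; streptavidin donor/Ni-chelate acceptor beads 10 ug/mL final, 20 min dark; AlphaScreen read.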
# HP1b chromo inh: blocks HP1-beta chromodomain binding to methylated histone tails; AID 540317; AlphaScreen HP1-beta / biotin-H3K9me3 peptide binding; Potency, µM (series often up to 114 µM), without a hit: at the highest dose activity change, negative = inhibition, actives largely listed as inhibitors; 390,000 compounds, 0.56% hits; further: potency means the concentration at half of the fitted maximal effect; nearly all actives have a fitted effect of over 70% in size
#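 Compound inhibition of the preformed complex between 50 nM HP1-beta and 50 nM biotinylated H3K9me3 peptide was read by AlphaScreen. Buffer was PBS pH 7.4 with 0.01% Tween-20. Incubations ran 30 min at room temperature, with 10 ug/mL donor/acceptor beads.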
# CtBP-E1A blk: blocks the CtBP interaction with E1A. AlphaScreen GST-E1A/His-CtBP binding, 1536-well; hits give low values. activity change, % (test concentration not listed). 340,000 compounds, 0.49% hits. AID 651724; in the data active means activity change below about -65%; inconclusive means mostly about -30% to -63%; further: on the % scale 0 is the no-effect control and ±100 the full control effect
#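 In 5 uL wells, 23 nL compound meets equimolar GST-E1A and His-CtBP (5X stock 125 nM each) for 2 h, 37 °C. Beads (5X, 50 ug/mL) then 1 h, 37 °C, dark.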
# Starred values were filed as active, the others as inactive; u = inconclusive; x = not tested or not shown; [ ] = remark or other dose. In the library only some 10% were active in any assay of this set; here they are far more common. Unless noted, the call rests on the fitted dose curve; in most records, active means well fitted inhibition curve with a large enough effect; inconclusive means small, poorly fitted or top-dose-only effect; inactive means no such curve, though single readings can be large or run the other way.
SMILES,G9a block,Six1-Eya2 blk,JMJD2A Tudor inh,BAZ2B inh,HP1b chromo inh,CtBP-E1A blk
O=C1NCCN1Cc1ccccc1F,45µM*,7,-4%,-37%,12%,2
CCc1nnc(NS(=O)(=O)c2ccc(NC(=O)CCC(=O)O)cc2)s1,x,3,-5%,-3%,32%,5
O=C(CCCn1c(SCC(=O)NC2CCCCC2)nc2ccccc2c1=O)NCC1CCCO1 (stereo not given),-2%,2,-7%,2%,17%,5
COc1cccc(/C=N/Nc2cc(N3CCOCC3)ncn2)c1O,45%,-91*,45µM*,2.8µM*,37%,-94*
COc1ccc(N2CC(C)Cn3c2nc2c3c(=O)n(Cc3ccccc3)c(=O)n2C)c(OC)c1 (stereo not given),6.3µM*,-18,u,u,-25%,u
Cc1ccc(S(=O)(=O)N2CCN(c3nc(-c4ccncc4)nc4ccccc34)CC2)cc1,x,x,u,x,13%,x
Cc1ccc(N2CCN(C(=O)N3CCCC3)CC2)cc1C,-21%,-6,-16%,-2%,16%,-12
Cc1cccc(C)c1Nc1c(-c2ccccn2)nc2c(C)cccn12,-38%[59 µM],x,10µM*,u,-18%,x
NC(Cc1ccc(F)cc1)c1csc(Nc2cc(NCc3ccco3)ncn2)n1 (stereo not given),x,u,x,x,x,-76*
Cc1[nH]c(=O)c(C#N)cc1-c1ccc2nccn2c1,13µM*,x,x,x,x,x
COc1ccc(Nc2ccc(S(=O)(=O)N3CCCCC3)cc2[N+](=O)[O-])cc1OC,7.1µM*,u,u,10µM*,u,u
CC(C)CC(O)C(=O)Nc1cc(C(F)(F)F)ccc1Cl (stereo not given),x,x,-1%,x,x,x
COc1ccccc1CNC(=O)c1cc2ccc3ccc(C)[nH]c3c2n1,-22%[59 µM],x,-12%,2%[57.1 µM],34%,x
C=CCN1C(=O)/C(=C2/Sc3ccccc3N2C)SC1=Nc1ccccc1C,4%[12.7 µM],-4,u,u,-23%,0
NCCCC[C@@H]1NC(=O)c2cc([N+](=O)[O-])cc(F)c2NCCCC[C@@H](C(N)=O)NC(=O)CNC1=O,-22%,6,-24%,0%,37%,2
CC(C)(CO)NC(=S)NCc1ccco1,40µM*,-6,-13%,-7%,8%,0
O=S(=O)(Nc1ccc(O)c(Sc2nc3ccccc3s2)c1)c1ccc(F)cc1,5%[59 µM],-7,u,-30%,11%,-10
O=C(NCc1ccccc1)c1ccc(/C=N/O)nc1,10µM*,u,7.9µM*,56µM*,20%,-20
CCOC(=O)c1ccc(NC(=S)N(CCCN2CCCC2)Cc2ccco2)cc1,56µM*,-14,-25%,-35%,-2%,3
CCOC(=O)c1ccc(NC(=O)CSc2nc(N)c(NC(=O)c3ccc(Br)o3)c(=O)[nH]2)cc1,u,-79*,-20%,-32%,4%,u
Cc1cc(C)cc(NC(=O)CSc2oc(-c3ccco3)nc2S(=O)(=O)c2ccc(Cl)cc2)c1,-28%[59 µM],x,u,u,8%,x
C/C(=N\O)C(=O)NCCN(C)C,u,17,7.9µM*,-9%,-3%,6
O=C(CN1CCN(Cc2ccccc2)C1=O)NCc1ccc(Cl)cc1,0%[59 µM],-5,11%,1%,26%,6
COc1ccc(NC(=O)c2nc(S(=O)(=O)Cc3cccc(C)c3)ncc2Cl)c(OC)c1,-41%,2,-14%,-37%,48%,x
CC1CCC(C(C)C)C(OC(=O)COC(=O)c2cc(O)ccc2N)C1 (stereo not given),10µM*,-9,u,u,16%,-9
SMILES,G9a block,Six1-Eya2 blk,JMJD2A Tudor inh,BAZ2B inh,HP1b chromo inh,CtBP-E1A blk
O=C(/C=C/c1cc(Br)ccc1F)OCC(=O)N1CCOCC1,x,-24,-8%,x,10%,-81*
O=C(CC1C(=O)NCCN1Cc1ccccc1)NCCCOc1cccnc1 (stereo not given),50µM*,-20,-18%,-9%,23%,10
O=C1C(=O)N(CCN2CCOCC2)C(c2ccc([N+](=O)[O-])cc2)/C1=C(/O)c1ccc2c(c1)OCO2 (stereo not given),x,19,25µM*,-11%,21%,-11
O=S(=O)(c1ccccc1)c1nc(-c2cccs2)oc1N1CCCCC1,u,x,-17%,35µM*,-23%,x
CCc1ccccc1NC(=O)Cc1c(C(=O)O)[nH]c2ccc(Cl)cc12,-27%[59 µM],x,-28%,-33%,8%,x
Cc1c(C)c2c(C)nn(-c3ccccc3)c2[nH]c1=O,24%[12.7 µM],-5,-5%,-22%,32%,0
CCN(CC)c1ccc(NC(=O)CN2C(=O)CSc3ncccc32)c(C)c1,79µM*,3,-32%,60%,10%,3
O=C(C1=C(O)C(=O)N(CC2CCCO2)C1c1ccccc1[N+](=O)[O-])c1ccco1 (stereo not given),35µM*,10,-14%,-3%,3%,5
NS(=O)(=O)c1ccc(N/N=C2/CCCCC2C2CCCCC2)c([N+](=O)[O-])c1 (stereo not given),u,u,28µM*,10µM*,32µM*,u
COc1ccc(CN2C(=O)c3cccnc3C2Nc2cc(Cl)ccc2OC)cc1 (stereo not given),u,-8,20µM*,25µM*,-23%,-6
COc1ccc(-c2csc(NC(=O)CN3C(=O)NC4(CCCC4)C3=O)n2)c(OC)c1,50µM*,-2,-30%,-4%,0%,-7
COc1cc(/C=C(/C#N)c2nc(-c3cc4ccccc4oc3=O)cs2)cc([N+](=O)[O-])c1O,3.2µM*,x,x,u,x,x
COc1ccc(-c2ccncc2)cc1OC,x,x,u,x,12%,x
CC1=NN(C(N)=S)C(=O)C1N=Nc1cccc([N+](=O)[O-])c1 (stereo not given),18%,7,-18%,9%,4%,3
N#CC1=C(N)Oc2n[nH]c(-c3ccccc3)c2C12C(=O)Nc1ccccc12 (stereo not given),-36%[12.7 µM],3,-16%,2%,17%,0
O=C(Nc1nnc(-c2cccs2)o1)c1cccc(C(F)(F)F)c1,19%,-7,u,1%,4%,-12
COc1cc(C2c3c(oc4ccccc4c3=O)C(=O)N2Cc2ccccc2Cl)ccc1O (stereo not given),-15%[59 µM],x,-18%,1%,32%,x
COc1ccc(C(=O)CCN2CCN(c3ccccc3OC)CC2)cc1,50µM*,-3,-23%,u,26%,0
Cc1cc(C)n2c(SCC(=O)N(CC(C)C)c3c(N)n(CC(C)C)c(=O)[nH]c3=O)nnc2n1,18µM*,4,-12%,0%,26%,5
